Assay results from PubChem BioAssay AID449762 (Southern Research Specialized Biocontainment Screening …, 2010).
The campaign covered roughly 330,000 compounds. About 1,900 (0.58%) were called active. Inconclusive results (about 4%) are left out. Cut-off read from the data, not from the text of the source: inconclusive = inhibition above about 70% without an active follow-up result; inactive = below that. A selection follows. Results with a measured potency or affinity are listed apart.

Assay: M. tuberculosis growth inhibition, HTS (AID 449762);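 note: bacterial growth assessed after seven days of incubation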
Details: M. tuberculosis H37Rv growth inhibition, 7H9 media; at 25 µM; stronger effect = higher value
In the case of CCOc1ccc(NC(=S)NC23CC4CC(CC(C4)C2)C3)cc1, the inhibition is reported as -20.5% (inactive).
In the case of CSc1nsc(SC)c1C(=O)OCC(F)(F)F, the inhibition is reported as -1.41% (inactive).
In the case of CCN1CCN(CC2COc3ccccc3O2)CC1 (stereo not drawn), the inhibition is reported as -2.32% (inactive).
With CCN(CC)C(=O)CN1CCC(c2nc3cc(C)c(C)cc3[nH]2)CC1 the inhibition was -1.85% (inactive).
For CCC(C)N1C(=O)CCC1C(=O)NCCc1ccc(Cl)cc1 (stereo not drawn), the inhibition was 5.11% (inactive).
With CCCCOc1ccc(CC2CCC(=O)NC2=O)cc1 (stereo not drawn) the inhibition was 12.4% (inactive).
For CCOc1ccc(C(C)(C)C)cc1S(=O)(=O)n1nc(C)cc1C, the inhibition was -3.62% (inactive).
For COc1cc(C(=S)N2CCOCC2)ccc1OC(=O)/C=C/c1ccco1, the inhibition was 5.25% (inactive).
In the case of O=C(/C=C/c1ccccc1)Oc1ccc(C(=S)N2CCOCC2)cc1, the inhibition is reported as 13.4% (inactive).
For CN(C)S(=O)(=O)c1ccc(Nc2ccc(-c3ccc4c(c3)OCCO4)nn2)cc1, the inhibition was 2.53% (inactive).
For CN(C(=O)c1cccc(NC(=O)c2ccccc2)c1)C1CCCCC1, the inhibition was -5.84% (inactive).
With COc1ccc(-c2nn3c(-c4ccccc4)nnc3s2)cc1 the inhibition was 36.9% (inactive).
For CCOc1ccc(-c2nn3c(-c4ccc(F)cc4)nnc3s2)cc1, the inhibition was 0.65% (inactive).
With COc1ccccc1OCC(=O)N/N=C1/C=C(C)CC1 the inhibition was 8.93% (inactive).
With COc1ccc(CNC(=O)C2CCC(CNc3c(N4CCOCC4)c(=O)c3=O)CC2)cc1 (stereo not drawn) the inhibition was -8.95% (inactive).
With Cc1ccc(CNC(=O)c2ccc(CNc3c(N4CCCC4)c(=O)c3=O)cc2)cc1 the inhibition was -5.18% (inactive).
In the case of COc1cc(NC(=O)c2ccc(CNc3c(N4CCOCC4)c(=O)c3=O)cc2)cc(OC)c1, the inhibition is reported as -10.6% (inactive).
With O=C(c1ccc(CNc2c(N3CCCC3)c(=O)c2=O)cc1)N1CCN(C2CCCCC2)CC1 the inhibition was 38.8% (inactive).
For CC(C)C[C@H]1CNC(=O)C(=O)N1C[C@H](C)NC(=O)Cc1ccccc1, the inhibition was -3.35% (inactive).
For N#Cc1cccc(C(=O)N(CCc2ccccc2)Cc2cccs2)c1, the inhibition was 2.88% (inactive).
In the case of Cc1cc(NC(=O)CN(C)CC(=O)Nc2ccc(F)c(F)c2F)no1, the inhibition is reported as -14.5% (inactive).
In the case of N#Cc1c(-c2ccc(Br)cc2)nc2n(c1=O)CCCS2, the inhibition is reported as -5.36% (inactive).
For O=c1nc2n(c3ccc(Br)cc13)CCS2, the inhibition was 14% (inactive).
For CC(C)n1nnnc1-c1ccc(Cl)cc1, the inhibition was -5.7% (inactive).
In the case of N#Cc1ccc(C23OCCN2CCn2c3c3ccccc3[n+]2[O-])cc1 (stereo not drawn), the inhibition is reported as 21.6% (inactive).
With Cc1ccc(C23OCCN2CCn2nc4ccccc4c23)cc1 (stereo not drawn) the inhibition was -9.54% (inactive).
For O=C(Nc1sc2c(c1C(=O)NC1CC1)CCCCCC2)c1ccco1, the inhibition was -5.06% (inactive).
In the case of c1cncc(C2CC(c3cccs3)n3ncnc3N2)c1 (stereo not drawn), the inhibition is reported as -8.25% (inactive).
With Cc1ccc2nc(/C(C#N)=C/c3ccccc3C(=O)O)[nH]c2c1 the inhibition was -0.89% (inactive).
With Cc1ccc2nc(/C(C#N)=C/c3ccc(O)c(O)c3)[nH]c2c1 the inhibition was 0.8% (inactive).
In the case of CCc1ccccc1NC(=O)CNC(=O)c1n[nH]c(=O)c2ccccc12, the inhibition is reported as -6.75% (inactive).
In the case of C=C[C@@H]1c2cc(C)ccc2N(S(=O)(=O)c2ccc(C)cc2)[C@H](c2ccccc2)C1(C#N)C#N, the inhibition is reported as -12.5% (inactive).
With COc1cc(C)ccc1OCCOc1c(C)cccc1Cl the inhibition was 62.7% (inactive).
For COc1cc(C)ccc1OCCOc1c(Cl)cc(Cl)cc1Cl, the inhibition was -4.9% (inactive).
For CC(C)Oc1ccc(C(=O)NC(Cc2c[nH]c3ccccc23)C(=O)NN)cc1 (stereo not drawn), the inhibition was 3.03% (inactive).
For Cc1cc(Br)ccc1NC(=O)CN1CCN(c2ccccn2)CC1, the inhibition was -1.24% (inactive).
For CC(C)NC(=O)c1cnc(N2CCN(c3ccccn3)CC2)c2ccccc12, the inhibition was -4.73% (inactive).
In the case of COc1ccc(Br)cc1C(=O)Nc1ccc(Cc2ccncc2)cc1, the inhibition is reported as -1.26% (inactive).
With COc1ccccc1C(=O)Nc1ccc(Cc2ccncc2)cc1 the inhibition was -0.58% (inactive).
With O=C(NCCc1ccc(Cl)cc1)C1CCCN(c2ncnc3c2nc2n3CCCCC2)C1 (stereo not drawn) the inhibition was 29.1% (inactive).
In the case of CC1CCCN(C(=O)c2ccc(-c3ccccc3Cl)o2)C1 (stereo not drawn), the inhibition is reported as 27.8% (inactive).
For NC(=O)C1CCN(C(=O)c2ccc(-c3ccccc3Cl)o2)CC1, the inhibition was -1.57% (inactive).
In the case of COCc1cc(C)nc(SCC[N+](C)(C)CC(=O)Nc2cccc(C)c2)c1C#N, the inhibition is reported as 10.4% (inactive).
For CNc1nc2c(-c3ccc(Cl)cc3)nnn2c2ccccc12, the inhibition was 8.01% (inactive).
For NNc1nc2c(-c3ccc(Cl)cc3)nnn2c2ccccc12, the inhibition was -3.53% (inactive).
With CCC(C)CCN1C(Nc2ccccc2)=NC[C@@H]1CC(C)C (stereo partly drawn) the inhibition was -0.75% (inactive).
With CN1C(C(=O)N2CCC3(CC2)OCCO3)=CC(c2ccc(F)cc2)=NS1(=O)=O the inhibition was 1.76% (inactive).
For Cc1nonc1OCCNCCNc1ccccc1[N+](=O)[O-], the inhibition was 5.53% (inactive).
With Cc1nonc1OCCNc1ccc([N+](=O)[O-])c2cccnc12 the inhibition was 2.82% (inactive).
With C#CCOCCOCCOCCNc1nc(N2CCN(C(=O)C(CCC(=O)O)n3cc(C(N)CC(C)C)nn3)CC2)nc(N2CCN(C(=O)C(Cc3cc4ccccc4[nH]3)n3cc(C(N)Cc4ccc(O)cc4)nn3)CC2)n1 (stereo not drawn) the inhibition was 2.57% (inactive).
For C#CCOCCOCCOCCNc1nc(N2CCN(C(=O)[C@H](CCC(=O)O)n3cc(C(N)Cc4ccc(O)cc4)nn3)CC2)nc(N2CCN(C(=O)[C@H](Cc3cc4ccccc4[nH]3)n3cc(C(N)CC(C)C)nn3)CC2)n1 (stereo partly drawn), the inhibition was -1.44% (inactive).
With CCCNC(=O)OCc1cccnc1Sc1ccc(C)cc1 the inhibition was 3.87% (inactive).
For CC(C)(C)OC(=O)N1CCC[C@H]1c1nnc(SCc2c(F)cccc2Cl)o1, the inhibition was 5.9% (inactive).
With Cc1noc(C)c1COC(=O)c1ccc(-c2nc3ccccc3s2)s1 the inhibition was -0.34% (inactive).
In the case of CCCNC(=O)c1ccc(-c2nc3ccccc3s2)s1, the inhibition is reported as 11% (inactive).
For CCCN(CC(=O)Nc1cc(Cl)ccc1Cl)C(=O)c1ccccn1, the inhibition was -9.27% (inactive).
With O=C(NC1CCC(=O)N(CCSc2ccccc2)CC1)OCc1ccccc1 (stereo not drawn) the inhibition was 1.1% (inactive).
With Cc1ccc(SCCN2CCC(NC(=O)OCc3ccccc3)CCC2=O)cc1 (stereo not drawn) the inhibition was -5.79% (inactive).
